Screening data deposited in PubChem BioAssay by Broad Institute.
U2OS ROS induce – ROS inducers in U2OS cancer cells, primary screen, cell-based, H2DCF-DA fluorescence. U2OS ROS induction. ROS induction (% of piperlongumine), % at 10 µM. 46,000 compounds, 2% hits; in the data active = ROS induction above about 79%, passing the limit was not always enough
NOMO-1 viab – NOMO-1 AML cell viability reduction, primary screen, STK33 inhibitor project, CellTiter-Glo luminescence; 37,000 compounds, 7.5% hits; NOMO-1 AML viability, 72 h; inhibition, % (no concentration beside the values); AID 2330, 2010; in the data active = inhibition above about 80%
Of the large screens only hits and unclear results are named; the others gave an inactive call. This is one part of a sample in which hits are shown more often than they occur.

O=C(CSc1nc(Nc2ccccc2)nc(N2CCOCC2)n1)N1CCc2ccccc21	none (no result: U2OS ROS induce)
N#C/C(=C/c1ccc(O)c(O)c1)C(=O)OC/C=C/c1ccccc1	NOMO-1 viab 99
C[C@@H]1CN([C@H](C)CO)C(=O)Cc2cc(NC(=O)C3CCCCC3)ccc2O[C@H]1CN(C)Cc1ccc(Cl)c(Cl)c1	NOMO-1 viab inconclusive
O=C1NCN(c2ccccc2)C12CCN(CCCC(c1ccc(F)cc1)c1ccc(F)cc1)CC2	NOMO-1 viab 114
CCOC(=O)c1c(NC(C)=O)sc2c1CCCCC2	none
O=C1O[C@H](c2ccccc2)[C@H](c2ccccc2)N2[C@H]1[C@@H](C(=O)N1CCCCCCC1)[C@]1(C(=O)Nc3ccc(C#CC4=CCCCC4)cc31)[C@H]2c1ccc(OCCO)cc1	U2OS ROS induce 100 (no result: NOMO-1 viab)
C[C@@H]1CCCCO[C@@H](CN(C)C(=O)Nc2cccc3ccccc23)[C@@H](C)CN([C@H](C)CO)C(=O)c2cc(NC(=O)NC3CCCCC3)ccc2O1	none
C[C@@H]1CN([C@H](C)CO)C(=O)Cc2cc(NC(=O)Nc3ccc(F)cc3)ccc2O[C@@H]1CN(C)S(=O)(=O)c1ccc(Cl)cc1	none
C[C@@H]1CCCCO[C@@H](CN(C)C(=O)NC2CCCCC2)[C@@H](C)CN([C@H](C)CO)C(=O)c2cc(NS(=O)(=O)c3cccs3)ccc2O1	none
CC(C)NC(=O)Nc1ccc2c(c1)C(=O)N([C@H](C)CO)C[C@H](C)[C@H](CN(C)CC1CC1)O2	none
COCCOC(=O)N1C(=O)[C@@]2(c3cc(C#CCCO)ccc31)[C@H](c1ccccc1OCCO)N1[C@H](c3ccccc3)[C@H](c3ccccc3)OC(=O)[C@H]1[C@@H]2C(=O)NC[C@H](O)c1ccccc1	none (no result: NOMO-1 viab)
Cc1ccc(S(=O)(=O)N(C)C[C@@H]2Oc3ccc(NC(=O)Nc4ccccc4)cc3CC(=O)N([C@@H](C)CO)C[C@@H]2C)cc1	NOMO-1 viab 124
N#CCSc1nc2c(sc3ccccc32)c(=O)n1C1CCCCC1	U2OS ROS induce 157 (no result: NOMO-1 viab)
O=C(c1cc2ccccc2c(=O)o1)N1CCN(C(c2ccccc2)c2ccccc2)CC1	none (no result: NOMO-1 viab)
Cc1ccc(S(=O)(=O)N(C)C[C@@H]2Oc3ccc(NC(=O)CCC(F)(F)F)cc3CC(=O)N([C@@H](C)CO)C[C@@H]2C)cc1	NOMO-1 viab 134
CCc1c(C)c(C#N)c2nc3ccccc3n2c1NCCC(C)C	U2OS ROS induce 157 (no result: NOMO-1 viab)
COc1ccc2c(c1)OCC(Cc1ccc(OC)c(OC)c1)C2=O (stereo not drawn)	none
C[C@@H]1CN([C@H](C)CO)C(=O)Cc2cc(NC(=O)C3CCCCC3)ccc2O[C@@H]1CN(C)Cc1ccc2c(c1)OCO2	U2OS ROS induce 141.2
COC(=O)Oc1ccc2c(=O)c(-c3ccccc3)coc2c1	none (no result: NOMO-1 viab)
C[C@H](CO)N1C[C@H](C)[C@@H](CN(C)Cc2ccc(C(=O)O)cc2)Oc2ccc(NS(=O)(=O)c3ccc(F)cc3)cc2C1=O	none
C[C@@H]1CN([C@@H](C)CO)C(=O)c2cccc(NC(=O)c3ccc(-c4nccs4)cc3)c2O[C@H]1CN(C)Cc1ccc(Oc2ccccc2)cc1	NOMO-1 viab 111.3
N#CCSc1nc2c(sc3ccccc32)c(=O)n1CCCN1CCOCC1	none (no result: NOMO-1 viab)
C[C@@H]1CN([C@@H](C)CO)C(=O)c2cc(NC(=O)Cc3ccccc3)ccc2O[C@@H]1CN(C)C(=O)Nc1ccc(C(F)(F)F)cc1	U2OS ROS induce 93.7
C[C@@H]1CN([C@H](C)CO)C(=O)c2cccc(NC(=O)NC3CCCCC3)c2O[C@H]1CN(C)Cc1ccc(Oc2ccccc2)cc1	U2OS ROS induce inconclusive, NOMO-1 viab 114
C[C@H]1CN([C@@H](C)CO)C(=O)c2cccc(NC(=O)Nc3ccccc3)c2O[C@@H]1CN(C)Cc1ccc2c(c1)OCO2	none
CCOC(=O)c1cnc(COc2ccc(C(C)(C)C)cc2)[nH]c1=O	none (no result: NOMO-1 viab)
C=CCNC(=O)[C@H]1[C@@H]2C(=O)O[C@@H](c3ccccc3)[C@@H](c3ccccc3)N2[C@@H](c2ccccc2OCCO)[C@]12C(=O)N(C(=O)OCCOC)c1ccccc12	U2OS ROS induce 178 (no result: NOMO-1 viab)
Cc1cc(C)c(S(=O)(=O)N2CCN(c3ccc([N+](=O)[O-])c(NCc4ccco4)c3)CC2)c(C)c1	none (no result: U2OS ROS induce)
CC1CC(=O)c2c(ccc3c2C(=O)c2c(O[C@@H]4O[C@@H](C)[C@H](O)[C@@H](O)[C@H]4O)cccc2C3=O)C1 (stereo partly drawn)	none
C[C@H]1CN([C@@H](C)CO)C(=O)Cc2cc(NS(=O)(=O)c3ccc(Cl)cc3)ccc2O[C@@H]1CN(C)CC1CCCCC1	NOMO-1 viab 119.5
C[C@@H]1CCCCO[C@@H](CN(C)C)[C@@H](C)CN([C@H](C)CO)C(=O)c2cc(NS(=O)(=O)c3ccc(F)cc3)ccc2O1	none
Cc1ccc(S(=O)(=O)N(C)C[C@@H]2Oc3ccc(NC(=O)Nc4ccc5c(c4)OCO5)cc3CC(=O)N([C@H](C)CO)C[C@@H]2C)cc1	NOMO-1 viab 102
CCOC(=O)c1oc2c(c1C)C(=O)CC(C)(C)C2	none (no result: NOMO-1 viab)
COC(/C=C/C(OC(C)=O)C(C)OC(C)=O)C(O)C1CC=CC(=O)O1 (stereo not drawn)	U2OS ROS induce 105.4
CCOC(=O)c1sc(COc2ccc3nonc3c2)nc1C	none (no result: NOMO-1 viab)
C[C@@H]1CCCCO[C@@H](CN(C)S(=O)(=O)c2ccc(Cl)cc2)[C@@H](C)CN([C@H](C)CO)C(=O)c2cc(NS(=O)(=O)c3cccs3)ccc2O1	U2OS ROS induce 94
Clc1ccc(Sc2c(-c3ccccc3)nc3ncccn23)cc1	none (no result: NOMO-1 viab)
Cc1ccc(S(=O)(=O)Nc2ccc3c(c2)CC(=O)N([C@H](C)CO)C[C@@H](C)[C@@H](CN(C)Cc2ccc(Cl)c(Cl)c2)O3)cc1	NOMO-1 viab 116.3
COc1cc(C(=O)Nc2ccc(Oc3ncnc4sc(C)c(C)c34)cc2)cc(OC)c1OC	U2OS ROS induce 104
C[C@@H]1O[C@@H](OC[C@H]2O[C@@H](Oc3ccc(O)cc3)[C@H](O)[C@@H](OC(=O)c3ccc(O)cc3)[C@@H]2O)[C@H](O)[C@H](O)[C@H]1O	none
C=CCNC(=O)[C@@H]1[C@H]2C(=O)O[C@H](c3ccccc3)[C@H](c3ccccc3)N2[C@H](c2ccc(OCCO)cc2)[C@@]12C(=O)Nc1ccc(C#CC3=CCCCC3)cc12	none (no result: NOMO-1 viab)
CC(Oc1ccc(Cl)cc1Cl)C(=O)Nc1cccc(-c2nnc(-c3ccccc3)o2)c1 (stereo not drawn)	none
C[C@@H]1CN([C@H](C)CO)C(=O)Cc2cc(NC(=O)C3CC3)ccc2O[C@@H]1CN(C)S(=O)(=O)c1ccc(Cl)cc1	none
Cc1ccc(S(=O)(=O)N(C)C[C@@H]2Oc3ccc(NC(=O)C4CC4)cc3C(=O)N([C@H](C)CO)C[C@H]2C)cc1	none
